Data reported in PubChem BioAssay (NCI).
The panel holds about 83,000 compounds, 20% with a hit somewhere; the sample as a whole holds those more often.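 The endpoint reported here, percent growth, reads 100 for growth as untreated, 0 for no net growth and -100 for all cells dead.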 A number with no mark means an inactive call. Active and inactive are the calls of the source. How the source made its calls: active means growth percent below 10; inactive means the rest.

Test system: HL-60(TB) leukemia
Test: NCI-60 one-dose screen, 48 h (100 = growth as untreated, 0 = no growth, -100 = all killed)
Conditions: 10 µM unless noted

In order of rising growth:
1. Clc1cc(Cl)cc(-c2cnc3nonc3n2)c1  10.9%
2. O=C(O)c1cc2c(s1)C(=O)c1sccc1C2=O  10.9%
3. COc1ccccc1Cn1cc2c(c1-c1ccccc1)CCc1cnoc1-2  19.4%
4. N#Cc1ccc(NC(=O)Nc2ccc(Cc3ccc(NC(=O)Nc4ccc(C#N)cc4)cc3)cc2)cc1  22.4%
5. CC1(C)N=C(N)N=C(N)N1c1cccc(CCc2ccccc2)c1  32.4%
6. N#CC1=C(N)Oc2ccc3ccccc3c2C1c1ccc([N+](=O)[O-])cc1 (stereo not given)  39.8%
7. COc1ccc(N2CCN(c3nc(-c4cc(OC)c(OC)c(OC)c4)nc4ccccc34)CC2)cc1  44.4%
8. Clc1ccc2[nH]cc(-c3cncn3CCc3ccccc3)c2c1  45.1%
9. CN1CCN(CCCOc2ccc3nc(Nc4ccc(F)c(F)c4)ccc3c2)CC1  46.8%
10. CCN(CCCCCCN1CC(=O)N(CCCCCCN(CC)Cc2ccccc2OC)CC1=O)Cc1ccccc1OC  60.6%
11. NCCNc1nc2ccccc2c2c(=O)c3cc(F)ccc3sc12  62.8%
12. COc1cc(C(=O)n2nc(NCCCc3ccccc3)c3cc(N)ccc32)cc(OC)c1OC  69.5%
13. O=c1c2c3c(sc2n2c(-c4cc(-c5ccccc5)no4)nnc2n1Cc1ccccc1)CCCC3  72.8%
14. O=C1c2cc([N+](=O)[O-])ccc2-c2cc(Cl)c(NC(=O)C(F)(F)F)cc21  75.6%
15. c1ccc(CO[C@H]2CO[C@H]3[C@@H]2OC[C@@H]3Oc2ccc(Nc3ncnc4ccsc34)cc2)cc1  75.7%
16. O=C(CN1CCN(C(=O)c2ccccc2)CC1)Nc1ccccc1SCc1ccccc1  80.5%
17. COc1ccc([N+](=O)[O-])c(/C=C/C(=O)c2ccccn2)c1  88.9%
18. COc1cc(C2C(C#N)=C(N)OC3=C2C(=O)c2ccccc2C3=O)cc(OC)c1O (stereo not given)  90.9%
19. CC(C)(C)CC(C)(C)Nc1c(-c2c(O)c3ccccc3oc2=O)nc2c(Cl)cc(C(F)(F)F)cn12  90.9%
20. OCc1cccc2ccccc12  93.5%
21. O=C(O)CCCCSCCCCC(=O)O  97.8%
22. CCCCCCCCCCCCCCCC(=O)OC1[C@@H](OC(=O)CCCCCCCCCCCCCCC)[C@@H](C(=O)N[C@@H](CCCCN)C(=O)OC)O[C@H]1n1cnc2c(=O)[nH]c(NC(=O)C(C)C)nc21 (stereo not given in full)  98.3%
23. CC(=O)O.CN1[CH-]N(Cc2ccc(C#N)cc2)c2ccccc21.[Ag+]  102%
24. c1ccc(CCCCc2ccc3ccccc3n2)cc1  102%
25. Cn1c2c(Cl)c(Cl)ccc2c2c(C#N)c[nH]c(=O)c21  107%
26. CCN(CC)CCNC(=O)c1ccc(NC(C)=O)cc1  110%
27. O=C(CCN1CCCCC1)c1ccc(Cl)cc1  111%
28. CC1CCC2C(C)(C)C3CC12CC1OC13C (stereo not given)  125%

In the case of `CN1C(=O)N(C)C2C1NC(=S)N2/N=C/C=C/c1ccccc1[N+](=O)[O-]` (stereo not given), the growth is reported as -34.9% (active).
In the case of `COc1ccc(Cn2cc3c(c2)-c2oncc2CC3)cc1OC`, the growth is reported as 2.83% (active).
`C=CCN(CC=C)C(=O)[C@H](CC)[C@@H]1CC[C@@H](C)[C@@H]([C@H](C)[C@@H](O)[C@@H](C)C(=O)[C@H](CC)C2O[C@]3(C=C[C@@H](O)[C@]4(CC[C@@](C)([C@H]5CC[C@](O)(CC)[C@H](C)O5)O4)O3)[C@H](C)C[C@@H]2C)O1` (stereo not given in full) was tested, and the growth was -36.8% (active).
With `COc1ccc(S(=O)(=O)N2CC3(COC3)C2)cc1NC(=O)c1[nH]c(C)c2c1CCCCC2=O` the growth was -11% (active).
In the case of `COc1ccc(-c2[nH]c3ccccc3c2/C=C(\C#N)S(=O)(=O)c2ccccc2)cc1`, the growth is reported as -28.4% (active).
In the case of `Cn1nc(C(F)(F)F)c(-c2cc(C(F)(F)F)cc(C(F)(F)F)c2)c1-c1ccc(OCc2ccc(Cl)cc2)cc1O`, the growth is reported as -39.9% (active).
In the case of `COc1ccc2c(-c3ccc(F)cc3)c(C#N)c(=NC(C)=O)oc2c1`, the growth is reported as -17.4% (active).
With `COc1cc2nc(SCc3cc(OC)c(OC)c(OC)c3)n(-c3ccccc3OC)c(=O)c2cc1OC` the growth was -16% (active).
`Nc1ccc2c(c1)C(=O)C(=O)c1c-2nc2ccccn12` was tested, and the growth was -47.3% (active).
With `O=S(=O)(NCCNc1cc(-c2cn(-c3ccccc3)nc2-c2cccc(O)c2)ccn1)c1ccc(C(F)(F)F)cc1` the growth was 8.76% (active).
For `Cc1ccc2cnc(N)c(C#Cc3cncc(C(=O)Nc4ccc(CN5CCN(C)CC5)c(C(F)(F)F)c4)c3)c2c1`, the growth was -59.7% (active).
In the case of `Cc1cc(C)c(C#N)c(SCC(=O)c2sc3c(C#N)c(C)cc(C)[n+]3c2[O-])n1`, the growth is reported as -39.3% (active).
